This passage reports GLP1 secretion stimulation and inhibition of viability results from PubChem BioAssay.

Unmarked numbers belong to inactive results. Calls of active or inactive are those of the source.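 The calls were made as follows, unless noted: active = compounds that lower survival of HCT116 colon cancer cells in the luminescence readout, no numeric limit stated; inactive = the rest.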 Peptide text beside a SMILES is read from it.

The first assay can be described thus: glucagon-like peptide 1 release enhancers, primary assay, NCI-H716 cell line, NPC library (AID 1117341;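 active = compound raises GLP1 secretion from the human gut endocrine cells, with no numeric limit stated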; also: reference of the scale not given here). Particulars: NCI-H716 cells, at 10 µM, hits give high values.
In the case of `CCCC(C(=O)OCCN(CC)CC)(c1ccccc1)c1ccccc1`, the GLP1 secretion stimulation is 11.5%.
As to `O=C(Nc1ccc([N+](=O)[O-])cc1Cl)c1cc(Cl)ccc1O`, the GLP1 secretion stimulation was 3.3%.
In the case of `C=CC(N)CCC(=O)O` (stereo unspecified), the GLP1 secretion stimulation is -0.9%.
The same measure, in the same setting: the value for `CC1(C)O[C@@H]2C[C@H]3[C@@H]4CCC5=CC(=O)CC[C@]5(C)[C@@]4(F)[C@@H](O)C[C@]3(C)[C@]2(C(=O)CCl)O1` was -1.7%; that for `CNC1(C)C2CCC(C2)C1(C)C` (stereo unspecified) was 4.9%; that for `NCCS` was -3.8%.
Still for that read-out and setting: the same measure for `OC[C@H]1O[C@@H](O[C@@H]2[C@@H](CO)O[C@](O)(CO)[C@H]2O)[C@H](O)[C@@H](O)[C@H]1O`: 0.8%.
On the same count and under the same terms, the value for `Nc1c2c(nc3ccccc13)CCCC2O` (stereo unspecified) was 8.3%; that for `CSc1ccc2c(c1)C(N1CCN(C)CC1)Cc1ccccc1S2` (stereo unspecified) was 19.2%; that for `Cc1ccc(C(=O)Nc2ccc(S(=O)(=O)O)c3cc(S(=O)(=O)O)cc(S(=O)(=O)O)c23)cc1NC(=O)c1cccc(NC(=O)Nc2cccc(C(=O)Nc3cc(C(=O)Nc4ccc(S(=O)(=O)O)c5cc(S(=O)(=O)O)cc(S(=O)(=O)O)c45)ccc3C)c2)c1` was 36.3% (active).
For `C[N+]1(CCCCC[N+]2(C)CCCC2)CCCC1`, the GLP1 secretion stimulation is -1.6%.
On the same count and under the same terms, the value for `CCCCCN(CCCCC)C(=O)C(CCC(=O)O)NC(=O)c1ccc(Cl)c(Cl)c1` (stereo unspecified) was 6.6%; that for `NC(=O)NO` was -2%; that for `CCOC(=O)C(C)(C)Oc1ccc(Cl)cc1` was -1.1%.
For the compound `CC(=O)OC(C)C[N+](C)(C)C` (stereo unspecified), the GLP1 secretion stimulation was 5.7% (active).
For the compound `NNc1nncc2ccccc12`, the GLP1 secretion stimulation is 5.2%.
The same measure, in the same setting: the same measure for `CCOC(=O)NNc1nncc2ccccc12`: -0.3%.
Still for that read-out and setting: the value for `COC(=O)[C@H](Cc1ccccc1)NC(=O)[C@@H](N)CC(=O)O` (H-Asp-Phe-OMe) was 0.8%; that for `COc1ccnc(CS(=O)c2nc3ccc(OC(F)F)cc3[nH]2)c1OC` (stereo unspecified) was -0.9%.
Same read-out and setting: the value for `COC(=O)[C@@H]1[C@H]2C[C@H]3c4[nH]c5ccccc5c4CCN3C[C@@H]2CC[C@@H]1O` was -0.7%.
Take `CC(=O)Oc1ccccc1C(=O)O`: the GLP1 secretion stimulation was -3.4%.
Still for that read-out and setting: the value for `Cn1cnc2c1c(=O)[nH]c(=O)n2C` was -0.4%.
On the same count and under the same terms, the same measure for `O=C(COc1ccc(Cl)cc1)N1CCN(Cc2ccc3c(c2)OCO3)CC1`: 0.1%; for `C[n+]1cc2c3c(ccc2c2ccc4cc5c(cc4c21)OCO5)OCO3`: 27.5% (active); for `CN(C)[C@@H]1C(=O)C(C(N)=O)=C(O)[C@@]2(O)C(=O)C3=C(O)c4c(O)ccc(Cl)c4[C@@H](O)[C@H]3C[C@@H]12`: 10.2%.
Same read-out and setting: the value for `Cc1cc(N)c2ccccc2[n+]1CCCCCCCCCC[n+]1c(C)cc(N)c2ccccc21` was -0.6%; that for `C=Cc1c(C)c2cc3[nH]c(cc4nc(cc5nc(cc1[nH]2)C(C)=C5CCC(=O)O)C(CCC(=O)O)=C4C)c(C)c3C=C` was 117% (active).
Take `CCN(CC)C(C)CN1c2ccccc2Sc2ccccc21` (stereo unspecified): the GLP1 secretion stimulation was 4.8%.
On to `NCCCCCC(=O)O`, for which the GLP1 secretion stimulation is 1.1%.
The same measure, in the same setting: the same measure for `CCN(CC)CCNC(=O)c1ccc(NC(C)=O)cc1`: 1.6%.
Still for that read-out and setting: the value for `CCOC(=O)c1ccc(N)cc1` was -0.6%; that for `CNC[C@H](O)c1cccc(O)c1` was 1.4%.
Still for that read-out and setting: the same measure for `O=c1c(O)c(-c2ccc(O)c(O)c2)oc2cc(O)cc(O)c12`: 5.9%; for `O=C(OCC(O)CO)c1ccccc1Nc1ccnc2cc(Cl)ccc12` (stereo unspecified): -2.3%; for `CC(=O)O[C@]1(C(C)=O)CC[C@H]2[C@@H]3C=C(Cl)C4=CC(=O)[C@@H]5C[C@@H]5[C@]4(C)[C@H]3CC[C@@]21C`: 1.2%.
Regarding `C[C@H]1O[C@@H](n2cc(F)c(=O)[nH]c2=O)[C@H](O)[C@@H]1O`, the GLP1 secretion stimulation was -2.6%.
Same read-out and setting: the same measure for `CC1(C)NC(=O)N(c2ccc([N+](=O)[O-])c(C(F)(F)F)c2)C1=O`: -1.4%; for `C[N+](C)(C)CCCCCC[N+](C)(C)C`: -1.6%.

The nature of another assay: HCT116 colon cancer cell growth inhibition, primary screen, CellTiter-Glo luminescence, NPC library (AID 1117342). Particulars: at 20 µM (top of the series). (In general: ATP-based viability assays read luminescence as a measure of living cells.)
For `CCCC(C(=O)OCCN(CC)CC)(c1ccccc1)c1ccccc1`, the inhibition of viability is 86.3% (active).
Same read-out and setting: the value for `O=C(Nc1ccc([N+](=O)[O-])cc1Cl)c1cc(Cl)ccc1O` was 107% (active); that for `C=CC(N)CCC(=O)O` (stereo unspecified) was 10.9%; that for `CC1(C)O[C@@H]2C[C@H]3[C@@H]4CCC5=CC(=O)CC[C@]5(C)[C@@]4(F)[C@@H](O)C[C@]3(C)[C@]2(C(=O)CCl)O1` was -4.27%.
The same measure, in the same setting: the value for `CNC1(C)C2CCC(C2)C1(C)C` (stereo unspecified) was 15.7%; that for `NCCS` was 2.53%; that for `OC[C@H]1O[C@@H](O[C@@H]2[C@@H](CO)O[C@](O)(CO)[C@H]2O)[C@H](O)[C@@H](O)[C@H]1O` was 10%.
The same measure, in the same setting: the value for `Nc1c2c(nc3ccccc13)CCCC2O` (stereo unspecified) was 3.6%; that for `CSc1ccc2c(c1)C(N1CCN(C)CC1)Cc1ccccc1S2` (stereo unspecified) was 113% (active); that for `Cc1ccc(C(=O)Nc2ccc(S(=O)(=O)O)c3cc(S(=O)(=O)O)cc(S(=O)(=O)O)c23)cc1NC(=O)c1cccc(NC(=O)Nc2cccc(C(=O)Nc3cc(C(=O)Nc4ccc(S(=O)(=O)O)c5cc(S(=O)(=O)O)cc(S(=O)(=O)O)c45)ccc3C)c2)c1` was -17.7%.
In the case of `C[N+]1(CCCCC[N+]2(C)CCCC2)CCCC1`, the inhibition of viability is -2.5%.
On the same count and under the same terms, the value for `CCCCCN(CCCCC)C(=O)C(CCC(=O)O)NC(=O)c1ccc(Cl)c(Cl)c1` (stereo unspecified) was 4.6%.
On the same count and under the same terms, the value for `NC(=O)NO` was 23.9%; that for `CCOC(=O)C(C)(C)Oc1ccc(Cl)cc1` was -9.77%; that for `CC(=O)OC(C)C[N+](C)(C)C` (stereo unspecified) was -6.13%.
Take `NNc1nncc2ccccc12`: the inhibition of viability is 4.9%.
As for `CCOC(=O)NNc1nncc2ccccc12`, the inhibition of viability is -0.97%.
As for `COC(=O)[C@H](Cc1ccccc1)NC(=O)[C@@H](N)CC(=O)O` (H-Asp-Phe-OMe), the inhibition of viability is 5%.
Same read-out and setting: the value for `COc1ccnc(CS(=O)c2nc3ccc(OC(F)F)cc3[nH]2)c1OC` (stereo unspecified) was 5.27%.
Still for that read-out and setting: the value for `COC(=O)[C@@H]1[C@H]2C[C@H]3c4[nH]c5ccccc5c4CCN3C[C@@H]2CC[C@@H]1O` was 13.8%; that for `CC(=O)Oc1ccccc1C(=O)O` was -5.9%.
The same measure, in the same setting: the value for `Cn1cnc2c1c(=O)[nH]c(=O)n2C` was 6.3%.
Turning to `O=C(COc1ccc(Cl)cc1)N1CCN(Cc2ccc3c(c2)OCO3)CC1`, the inhibition of viability was 53.7% (active).
Same read-out and setting: the value for `C[n+]1cc2c3c(ccc2c2ccc4cc5c(cc4c21)OCO5)OCO3` was 102% (active); that for `CN(C)[C@@H]1C(=O)C(C(N)=O)=C(O)[C@@]2(O)C(=O)C3=C(O)c4c(O)ccc(Cl)c4[C@@H](O)[C@H]3C[C@@H]12` was 57% (active); that for `Cc1cc(N)c2ccccc2[n+]1CCCCCCCCCC[n+]1c(C)cc(N)c2ccccc21` was 74.9% (active).
Still for that read-out and setting: the same measure for `C=Cc1c(C)c2cc3[nH]c(cc4nc(cc5nc(cc1[nH]2)C(C)=C5CCC(=O)O)C(CCC(=O)O)=C4C)c(C)c3C=C`: 73.5% (active).
Still for that read-out and setting: the value for `CCN(CC)C(C)CN1c2ccccc2Sc2ccccc21` (stereo unspecified) was 69.2% (active); that for `NCCCCCC(=O)O` was -10.8%; that for `CCN(CC)CCNC(=O)c1ccc(NC(C)=O)cc1` was 18.3%.
Turning to `CCOC(=O)c1ccc(N)cc1`, the inhibition of viability is 7.6%.
Regarding `CNC[C@H](O)c1cccc(O)c1`, the inhibition of viability was 3.8%.
Still for that read-out and setting: the value for `O=c1c(O)c(-c2ccc(O)c(O)c2)oc2cc(O)cc(O)c12` was 4.5%; that for `O=C(OCC(O)CO)c1ccccc1Nc1ccnc2cc(Cl)ccc12` (stereo unspecified) was 38.5%; that for `CC(=O)O[C@]1(C(C)=O)CC[C@H]2[C@@H]3C=C(Cl)C4=CC(=O)[C@@H]5C[C@@H]5[C@]4(C)[C@H]3CC[C@@]21C` was 29.2%.
Still for that read-out and setting: the same measure for `C[C@H]1O[C@@H](n2cc(F)c(=O)[nH]c2=O)[C@H](O)[C@@H]1O`: 59.6% (active); for `CC1(C)NC(=O)N(c2ccc([N+](=O)[O-])c(C(F)(F)F)c2)C1=O`: 8.8%.
On the same count and under the same terms, the same measure for `C[N+](C)(C)CCCCCC[N+](C)(C)C`: 13.3%.
